Reference: PubChem BioAssay (NCATS)
Results filed as inconclusive are left out. A call without a number means that no potency is given here. The source made the active and inactive calls. The call rests on the fitted dose curve; in most records, active means well fitted inhibition curve with a large enough effect; inconclusive means small, poorly fitted or top-dose-only effect; inactive means flat fitted curve, though single readings scatter.

Key:
Assay in all cases: qHTS profiling for inhibitors of Plasmodium falciparum proliferation (AID 504749); further: nearly all actives have a fitted effect of over 60% in size
Conditions in all cases: P. falciparum in erythrocytes, SYBR Green DNA, 72 h; series mostly up to 28.7 µM
[1] = system: CP335
In short: (§1)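 P. falciparum-infected erythrocytes (0.3% parasitemia, 2.5% hematocrit final) were exposed to compounds for 72 h at 37 C in 5% CO2, then lysed with SYBR Green buffer overnight at room temperature; parasite DNA fluorescence was normalized to artemisinin and DMSO controls.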

[2] = system: DFO2036
In short: as §1

[3] = system: DIV14
In short: as §1

[4] = system: DIV17
In short: as §1

[5] = system: DIV30
In short: as §1

[6] = system: Dd2
In short: as §1

[7] = system: ECU
In short: as §1

[8] = system: FAB9
In short: as §1

[9] = system: GB4
In short: as §1

[10] = system: HB3
In short: as §1

[11] = system: ICS
In short: as §1

[12] = system: JCK
In short: as §1

[13] = system: N140
In short: as §1

[14] = system: P93_24
In short: as §1

[15] = system: P94_40
In short: as §1

[16] = system: PAD
In short: as §1

[17] = system: PC15
In short: as §1

[18] = system: PC26
In short: as §1

[19] = system: PC49
In short: as §1

[20] = system: SC27B
In short: as §1
Potency means the concentration at half of the fitted maximal effect.

Compound | Potency [1] | Potency [2] | Potency [3] | Potency [4] | Potency [5] | Potency [6] | Potency [7] | Potency [8] | Potency [9] | Potency [10] | Potency [11] | Potency [12] | Potency [13] | Potency [14] | Potency [15] | Potency [16] | Potency [17] | Potency [18] | Potency [19] | Potency [20]
CC[N+]1(C)CCCC(OC(=O)C(O)(c2ccccc2)c2ccccc2)C1 (centres undefined) | inactive | inactive | inactive | inactive | inactive | inactive | inactive | inactive | inactive | inactive | inactive | inactive | inactive | inactive | inactive | inactive | inactive | inactive | inactive | inactive
Nc1ccncc1 | inactive | inactive | inactive | inactive | inactive | inactive | inactive | inactive | inactive | inactive | inactive | inactive | inactive | inactive | inactive | inactive | inactive |  | inactive | inactive
CCC(COC(=O)c1cc(OC)c(OC)c(OC)c1)(c1ccccc1)N(C)C (centres undefined) | inactive | inactive | inactive | inactive | inactive | inactive | inactive | inactive |  | inactive | inactive | inactive | inactive | inactive |  | inactive | inactive | inactive | inactive | inactive
NN=C(N)N | inactive | inactive | inactive | inactive | inactive | inactive | inactive | inactive | inactive | inactive | inactive | inactive | inactive | inactive | inactive | inactive | inactive | inactive | inactive | inactive
FC(F)(F)c1cccc(C2=CCN(CCc3ccc4ccccc4c3)CC2)c1 | inactive | inactive | inactive | inactive | inactive | inactive | inactive | inactive | inactive | inactive | inactive | inactive | inactive | inactive | inactive | inactive | inactive | inactive | inactive | inactive
Cn1c(CCCC(=O)O)nc2cc(N(CCCl)CCCl)ccc21 | inactive | inactive | inactive | inactive | inactive | inactive | inactive | inactive | inactive | inactive |  | inactive | inactive | inactive | inactive | inactive | inactive | inactive | inactive | inactive
O=c1[nH]c2ccccc2n1C1CCN(CCCC(c2ccc(F)cc2)c2ccc(F)cc2)CC1 | 13.5 µM (active) | inactive | inactive | inactive | inactive | 7.94 µM (active) | inactive | inactive | inactive | 10 µM (active) | 14.1 µM (active) | inactive |  |  | inactive | inactive | inactive |  | inactive | inactive
Clc1ccc(COC(Cn2ccnc2)c2ccc(Cl)cc2Cl)cc1 (centres undefined) | 4.26 µM (active) | 2.51 µM (active) | 1.9 µM (active) | 1.51 µM (active) | 1.69 µM (active) | 2.82 µM (active) | 0.794 µM (active) | 11.2 µM (active) | 1.69 µM (active) | 3.98 µM (active) | 0.631 µM (active) | 8.91 µM (active) | 1.58 µM (active) | 1.12 µM (active) | 2 µM (active) | 2.51 µM (active) | 2.82 µM (active) | 1.9 µM (active) | 8.91 µM (active) | 2.51 µM (active)
CC(C)CC(N(C)C)C1(c2ccc(Cl)cc2)CCC1 (centres undefined) | inactive | inactive | inactive | inactive | inactive | inactive | inactive | inactive | inactive | inactive | inactive | inactive | inactive | inactive | inactive | inactive | inactive | inactive | inactive | inactive
NP(N)(=O)NC(=O)c1ccc(F)cc1 | inactive | inactive | inactive | inactive | inactive | inactive | inactive | inactive | inactive | inactive | inactive | inactive | inactive | inactive | inactive | inactive | inactive | inactive | inactive | inactive
O=c1[nH]c2ccccc2n1CCCN1CCC(n2c(=O)[nH]c3cc(Cl)ccc32)CC1 | 10.7 µM (active) | inactive | 5.36 µM (active) | 8.49 µM (active) | 7.57 µM (active) |  | 7.94 µM (active) | inactive |  | 10 µM (active) | 2.24 µM (active) |  | 6.31 µM (active) | 5.01 µM (active) | 11.2 µM (active) | 4.47 µM (active) | 7.94 µM (active) | 6.75 µM (active) | inactive | 
Oc1cccc2cccnc12 | inactive | inactive | inactive | inactive | inactive | inactive | inactive | inactive | inactive | inactive | inactive | inactive | inactive | inactive | inactive | inactive | inactive | inactive | inactive | inactive
CN(C)CCc1ccc(O)cc1 | inactive | inactive | inactive | inactive | inactive | inactive | inactive | inactive | inactive | inactive | inactive | inactive | inactive | inactive | inactive | inactive | inactive | inactive | inactive | inactive
